# High-throughput results deposited in PubChem by Broad Institute.
# An excerpt weighted towards active compounds, which were near 2.7% of everything screened.
# INS-1E GSIS act: primary screen for activators of insulin secretion dependent on glucose, INS-1E cells, GLuc reporter luminescence | 0.61% of 370,000 active | AID 743287 | activation, % at 16.6 µM | INS-1E GLuc reporter insulin secretion, 2-3 h;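 active = lowest replicate activation of at least 40%, so every replicate reaches that level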;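 note: 0% = median of neutral control wells and 100% = median of IBMX positive control wells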
# PGC1a acetyl inh: lowers PGC1a acetylation signal in U2OS cells. inhibition, % at 15.6 µM. AID 651687. 0.17% of 350,000 active. AlphaScreen anti-acetyl-lysine; with virally co-expressed GCN5 acetyltransferase;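 active = every replicate shows inhibition of at least 40%; inconclusive = mean inhibition at least 40% but some replicate below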;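 note: 0% = neutral control wells and 100% = positive control wells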
# PAX8 reporter: PAX8 transcriptional activity inhibition. 1.2% of 360,000 active. inhibition, % at 12.6 µM. RMG-I TPO-luciferase reporter, SteadyGlo, 24 h;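 active = mean replicate inhibition at least 60% with every replicate also reaching 60%; inconclusive = only one of the two criteria is met; inactive = mean below 60% and not all replicates reaching 60%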;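 note: luciferase light reporting Pax8 driven TPO promoter activity; plate controls were median of neutral control wells for no effect and mitoxantrone controls for full effect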
# F508del corr: CFTR F508del correction in bronchial cells; CFBE cells, YFP halide quenching; stimulated with forskolin plus potentiator P3; % fluorescence drop versus neutral controls; activity (quench increase), % at 7.58 µM; 0.36% of 350,000 active;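 active = mean added fluorescence quench of at least 8% versus neutral control, with both replicates also reaching 8%; inconclusive = only one of the mean or replicate conditions met; inactive = mean below 8% and not both replicates reaching 8%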;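 note: cells transiently co-express mutant CFTR-F508del with the halide-sensitive YFP; corrector assay measuring rescue of mutant channel to the surface after 24 h compound exposure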
# EWS-Fli block: inhibitors of EWS/Fli oncoprotein transcriptional activity; A673 NR0B1-luciferase reporter, viability-normalised; inhibition, % at 12.6 µM; 0.67% of 350,000 active;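 active = mean inhibition of at least 50% after viability correction, with every replicate also passing that limit; inconclusive = mean reaches 50% but only one of two replicates passes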;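 note: firefly luciferase signal divided by Alamar Blue viability fluorescence both relative to DMSO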
# HIV Env fusion: HIV envelope-mediated fusion inhibition; HeLa-JRFL Env/CEM21 cell fusion, luciferase; inhibition, % at 12.3 µM; 1.1% of 360,000 active;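 active = mean replicate inhibition score of at least 50 and every replicate individually at or above 50; inconclusive = only one of the two criteria met; inactive = mean below 50 and not all replicates reaching 50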;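 note: 0% = plate neutral controls and 100% = maraviroc near 300 nM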
# Active calls of the source: *; ? = inconclusive; nt = no result shown; [ ] = remark or other dose.
SMILES,INS-1E GSIS act,PGC1a acetyl inh,PAX8 reporter,F508del corr,EWS-Fli block,HIV Env fusion
O=C(NCC1CCCCC1)[C@@H]1[C@@H](CO)[C@@H]2Cn3c(ccc(-c4ccncc4)c3=O)[C@H]1N2,2,nt,-10,0,1,nt
COc1ccccc1CNC(=O)C[C@@H]1C[C@@H]2c3cc(NC(=O)c4cccnc4)ccc3O[C@@H]2[C@@H](CO)O1,3,-6,-10,-2,9,0[16.7 µM]
CCNc1nc2c(c(=O)[nH]c(=O)n2C)n1CC(C)C,nt,-4,-13,1,4,9
C[C@H]1CN([C@@H](C)CO)C(=O)c2ccccc2-c2ccccc2CO[C@@H]1CN(C)C(=O)Nc1ccc(-c2ccccc2)cc1,0,-4,1,-5,-1,nt
COc1ccc(C(CCNCc2ccc(N(C)C)cc2)C(C)C)cc1 (stereo unspecified),nt,nt,2,2,39,65*
CN(C)CCOc1ccc(-c2c(-c3ccccc3)sc3ccccc23)cc1,446*,-5,80*,-2,41,-8
O=C(Nc1ccc2c(c1)OCCO2)c1cccnc1Oc1ccccc1,53,nt,9,1,5,2
C[C@@H]1CCCCO[C@@H](CN(C)CC2CCCCC2)[C@H](C)CN([C@H](C)CO)C(=O)c2cc(NC(=O)NC3CCCCC3)ccc2O1,21,-5,12,5,7,70*[16.7 µM]
COc1ccc(NC(=O)CSc2ccc(-c3ccco3)nn2)cc1OC,41*,-1,-9,-1,nt,7
O=C(c1cccc(S(=O)(=O)N2CCCCCC2)c1)N1CCN(c2ccccc2F)CC1,-50,-28,9,1,nt,-3
O=C(O)Cc1ccc(NS(=O)(=O)c2ccc3c(c2)OCCO3)cc1,130*,2,8,1,8,10
Cn1c(=O)[nH]c(=O)c2c1nc(N1CCNCC1)n2Cc1cccc2ccccc12,nt,-11,-2,nt,nt,58*
CCOC(=O)c1nc(NCc2ccccc2C)c2ccccc2n1,4,nt,11,2,-8,18
CSc1nnc(NC(=O)c2nc(S(=O)(=O)Cc3cccc(C)c3)ncc2Cl)s1,-2,nt,31,4,nt,89*
Cc1ccc(CNc2nc(C)nc3sc4c(c23)CCC4)cc1,-15,-2,nt,nt,nt,74*
C[C@@H]1CCCCO[C@@H](CN(C)C(=O)Nc2cccc3ccccc23)[C@H](C)CN([C@H](C)CO)C(=O)c2cc(NS(=O)(=O)c3ccc(F)cc3)ccc2O1,-3,-14,93*,1,6,12[16.7 µM]
CCN(CC(=O)Nc1ccccc1OC)C(=O)C1CCCC1,68*,nt,8,0,-4,3
C[C@@H]1CN([C@H](C)CO)C(=O)c2cccc(N(C)C)c2O[C@H]1CN(C)S(=O)(=O)c1ccc(F)cc1,11,1,-7,1,0,nt
COC(=O)[C@@]1(C)[C@H]2C(=O)N(Cc3ccccc3)C(=O)[C@H]2[C@H]2CN=C(SCc3ccccc3)N21,-7,-1,16,1,-5,77*
Cc1noc(C)c1S(=O)(=O)N(C)C[C@H]1OCCCC[C@H](C)Oc2ccc(NC(=O)Nc3ccc4c(c3)OCO4)cc2C(=O)N([C@H](C)CO)C[C@@H]1C,-3,-12,1,-1,5,57*[16.7 µM]
c1ccc2c(c1)oc1c(N3CCOCC3)ncnc12,nt,9,nt,nt,nt,nt
COc1ccc(S(=O)(=O)N[C@H]2C=C[C@@H](CC(=O)N3CCC(Cc4ccccc4)CC3)O[C@H]2CO)cc1,-21,-10,17,0,6,?
CC(c1ccco1)N(C(=O)C12CC3CC(CC(C3)C1)C2)c1ccccn1 (stereo unspecified),nt,-11,nt,nt,nt,nt
